Test results: the supplement of paper PMC10849652
About 7,900 targets were measured; listed, in parts, are those with a hit and a random draw of the rest. About 0.6% of all pairs of compound and target were hits. Unmarked numbers belong to inactive results.

What was measured:
Assay in all cases: log2 fold change, soluble protein after heating vs DMSO (PISA); higher = thermal stabilisation; K562 cells, 10 uM, 30 min; active = over 0.2 and 3.5 SD of the protein, either way, in both replicates (recomputed)
[1] = compound: NC(=O)Nc1cc(-c2cccc(F)c2)sc1C(=O)N[C@H]1CCCNC1
How it was run: (§1)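 Thermal stability values are relative to control samples and come from duplicates. They are expressed as log2 fold changes. For measurement, K562 cells (2×10^6 cells/mL) received 10 μM compound for 30 min, and aliquots were heated for 3 min over 48°C-58°C, pooled, and extracted at 4°C in PBS with 0.5% NP-40. Soluble protein, the supernatant after 21,000xg for 90 min, was quantified by TMTpro 16plex LC-MS/MS with equalised channel sums.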

[2] = compound: NC(=O)c1cnc(N[C@@H]2CCCC[C@@H]2N)nc1Nc1cccc(-n2nccn2)c1
How it was run: as §1

[3] = compound: NC1(c2ccc(-c3nc4ccn5c(=O)[nH]nc5c4cc3-c3ccccc3)cc2)CCC1
How it was run: as §1

[4] = compound: NCC(=O)Nc1ccc(-n2nc(C(F)(F)F)cc2-c2ccc3c(ccc4ccccc43)c2)cc1
How it was run: as §1

entinostat = compound: Nc1ccccc1NC(=O)c1ccc(CNC(=O)OCc2cccnc2)cc1 [entinostat]
How it was run: as §1

vorinostat = compound: O=C(CCCCCCC(=O)Nc1ccccc1)NO [vorinostat]
How it was run: as §1

citarinostat = compound: O=C(CCCCCCNC(=O)c1cnc(N(c2ccccc2)c2ccccc2Cl)nc1)NO [citarinostat]
How it was run: as §1

silmitasertib = compound: O=C(O)c1ccc2c(c1)nc(Nc1cccc(Cl)c1)c1ccncc12 [silmitasertib]
How it was run: as §1

[5] = compound: O=C1NC(=O)C(c2cnc3ccccn23)=C1c1cn2c3c(cc(F)cc13)CN(C(=O)N1CCCCC1)CC2
How it was run: as §1

[6] = compound: c1cc(OCCN2CCCCC2)cc(-c2n[nH]c3ccc(-c4nnc[nH]4)cc23)c1
How it was run: as §1

Sequence of UniProt Q8TBN0 (Q8TBN0 whole entry, looked up): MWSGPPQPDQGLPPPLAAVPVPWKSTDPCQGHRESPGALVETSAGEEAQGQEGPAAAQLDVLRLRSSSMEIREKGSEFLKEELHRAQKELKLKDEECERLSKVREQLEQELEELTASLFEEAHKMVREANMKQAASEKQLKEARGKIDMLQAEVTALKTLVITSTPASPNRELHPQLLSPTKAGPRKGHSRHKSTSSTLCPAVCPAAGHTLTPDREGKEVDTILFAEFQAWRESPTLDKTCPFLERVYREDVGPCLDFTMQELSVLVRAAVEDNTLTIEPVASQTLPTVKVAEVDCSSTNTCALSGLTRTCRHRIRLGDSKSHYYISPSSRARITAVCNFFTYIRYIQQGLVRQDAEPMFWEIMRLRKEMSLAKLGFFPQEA
Sequence of UniProt Q9BQY4 (Q9BQY4 whole entry, looked up): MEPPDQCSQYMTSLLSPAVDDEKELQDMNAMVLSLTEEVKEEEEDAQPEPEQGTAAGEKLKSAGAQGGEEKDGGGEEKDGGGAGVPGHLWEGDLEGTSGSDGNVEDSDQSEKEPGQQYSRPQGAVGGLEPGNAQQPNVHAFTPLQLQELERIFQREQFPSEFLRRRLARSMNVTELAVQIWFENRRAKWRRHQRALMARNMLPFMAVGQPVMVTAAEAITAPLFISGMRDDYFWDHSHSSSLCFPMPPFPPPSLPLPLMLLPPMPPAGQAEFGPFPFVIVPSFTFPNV
Sequence of UniProt Q9BVS4 (Q9BVS4 whole entry, looked up): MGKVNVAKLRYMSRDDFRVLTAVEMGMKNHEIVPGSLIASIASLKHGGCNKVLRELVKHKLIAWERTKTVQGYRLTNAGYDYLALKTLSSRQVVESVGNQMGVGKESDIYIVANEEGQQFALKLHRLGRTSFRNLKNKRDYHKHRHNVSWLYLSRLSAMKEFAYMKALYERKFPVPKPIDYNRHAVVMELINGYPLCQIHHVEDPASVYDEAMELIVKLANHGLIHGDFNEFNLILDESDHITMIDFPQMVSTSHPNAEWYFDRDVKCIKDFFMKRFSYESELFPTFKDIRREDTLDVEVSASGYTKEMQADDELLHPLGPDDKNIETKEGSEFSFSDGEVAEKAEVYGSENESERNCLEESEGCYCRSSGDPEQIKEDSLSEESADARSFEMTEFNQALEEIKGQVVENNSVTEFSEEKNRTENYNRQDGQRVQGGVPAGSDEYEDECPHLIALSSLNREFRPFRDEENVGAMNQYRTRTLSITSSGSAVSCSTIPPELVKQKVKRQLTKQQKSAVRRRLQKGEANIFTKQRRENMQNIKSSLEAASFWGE
Sequence of UniProt Q5JTH9 (Q5JTH9 whole entry, looked up): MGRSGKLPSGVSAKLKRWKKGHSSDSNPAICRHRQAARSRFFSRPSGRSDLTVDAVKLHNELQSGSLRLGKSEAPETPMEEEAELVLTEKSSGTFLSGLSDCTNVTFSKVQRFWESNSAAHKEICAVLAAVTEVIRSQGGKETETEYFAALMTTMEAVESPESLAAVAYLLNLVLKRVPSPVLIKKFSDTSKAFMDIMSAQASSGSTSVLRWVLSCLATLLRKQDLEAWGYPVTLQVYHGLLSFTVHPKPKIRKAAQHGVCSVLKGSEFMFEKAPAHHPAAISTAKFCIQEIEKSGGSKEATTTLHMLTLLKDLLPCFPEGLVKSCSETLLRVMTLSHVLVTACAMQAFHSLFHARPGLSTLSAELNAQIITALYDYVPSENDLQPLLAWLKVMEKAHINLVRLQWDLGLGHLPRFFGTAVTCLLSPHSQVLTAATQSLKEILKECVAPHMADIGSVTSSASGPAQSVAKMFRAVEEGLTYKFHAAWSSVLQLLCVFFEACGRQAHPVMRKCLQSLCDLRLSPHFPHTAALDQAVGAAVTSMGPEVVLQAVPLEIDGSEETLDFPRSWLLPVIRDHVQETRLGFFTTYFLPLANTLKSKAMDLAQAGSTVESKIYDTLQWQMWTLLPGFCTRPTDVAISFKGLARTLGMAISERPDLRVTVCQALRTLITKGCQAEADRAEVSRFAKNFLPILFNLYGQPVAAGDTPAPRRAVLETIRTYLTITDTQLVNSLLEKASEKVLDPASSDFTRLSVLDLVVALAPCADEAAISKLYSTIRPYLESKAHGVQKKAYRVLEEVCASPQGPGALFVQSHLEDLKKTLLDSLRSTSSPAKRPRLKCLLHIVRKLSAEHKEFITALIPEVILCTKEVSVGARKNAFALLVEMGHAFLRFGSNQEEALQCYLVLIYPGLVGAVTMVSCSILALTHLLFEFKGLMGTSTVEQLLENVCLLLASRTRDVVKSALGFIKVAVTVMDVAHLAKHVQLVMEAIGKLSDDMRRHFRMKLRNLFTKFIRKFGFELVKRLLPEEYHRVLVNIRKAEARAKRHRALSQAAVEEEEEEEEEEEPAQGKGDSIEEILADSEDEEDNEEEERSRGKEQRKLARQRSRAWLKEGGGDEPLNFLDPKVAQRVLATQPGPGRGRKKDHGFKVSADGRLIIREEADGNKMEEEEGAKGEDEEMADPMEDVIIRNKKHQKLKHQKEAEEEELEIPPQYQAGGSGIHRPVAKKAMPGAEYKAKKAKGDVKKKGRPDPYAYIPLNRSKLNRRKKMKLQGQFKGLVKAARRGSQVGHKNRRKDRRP
Sequence of UniProt O43818 (O43818 whole entry, looked up): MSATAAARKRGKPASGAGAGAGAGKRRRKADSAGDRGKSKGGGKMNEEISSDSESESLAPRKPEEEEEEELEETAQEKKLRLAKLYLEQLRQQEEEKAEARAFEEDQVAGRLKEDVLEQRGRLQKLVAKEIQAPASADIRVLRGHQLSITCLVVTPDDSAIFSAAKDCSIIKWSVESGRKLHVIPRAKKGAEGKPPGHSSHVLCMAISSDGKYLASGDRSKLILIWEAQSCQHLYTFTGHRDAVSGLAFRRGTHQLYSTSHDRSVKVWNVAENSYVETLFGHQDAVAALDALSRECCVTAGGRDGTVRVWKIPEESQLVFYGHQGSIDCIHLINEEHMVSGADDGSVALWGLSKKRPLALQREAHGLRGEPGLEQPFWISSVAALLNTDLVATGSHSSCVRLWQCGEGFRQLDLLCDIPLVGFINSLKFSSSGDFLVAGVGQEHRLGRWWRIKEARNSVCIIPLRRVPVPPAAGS
Sequence of UniProt Q04206 (Q04206 whole entry, looked up): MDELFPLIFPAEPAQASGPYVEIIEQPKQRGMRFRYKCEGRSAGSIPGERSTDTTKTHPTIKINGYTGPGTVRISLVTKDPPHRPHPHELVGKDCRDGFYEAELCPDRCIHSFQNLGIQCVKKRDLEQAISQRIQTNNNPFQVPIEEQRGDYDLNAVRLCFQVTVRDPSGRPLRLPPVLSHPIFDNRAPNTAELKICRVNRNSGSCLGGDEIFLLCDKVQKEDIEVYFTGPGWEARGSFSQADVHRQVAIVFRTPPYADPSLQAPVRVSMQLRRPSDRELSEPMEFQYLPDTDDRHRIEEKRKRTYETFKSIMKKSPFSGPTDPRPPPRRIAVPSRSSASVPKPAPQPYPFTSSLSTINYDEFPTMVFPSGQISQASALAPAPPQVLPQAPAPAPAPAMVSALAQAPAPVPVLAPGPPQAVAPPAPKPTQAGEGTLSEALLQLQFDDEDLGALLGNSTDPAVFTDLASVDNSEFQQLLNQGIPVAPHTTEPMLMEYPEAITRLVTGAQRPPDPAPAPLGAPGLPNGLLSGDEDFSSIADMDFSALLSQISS
Sequence of UniProt Q14493 (Q14493 whole entry, looked up): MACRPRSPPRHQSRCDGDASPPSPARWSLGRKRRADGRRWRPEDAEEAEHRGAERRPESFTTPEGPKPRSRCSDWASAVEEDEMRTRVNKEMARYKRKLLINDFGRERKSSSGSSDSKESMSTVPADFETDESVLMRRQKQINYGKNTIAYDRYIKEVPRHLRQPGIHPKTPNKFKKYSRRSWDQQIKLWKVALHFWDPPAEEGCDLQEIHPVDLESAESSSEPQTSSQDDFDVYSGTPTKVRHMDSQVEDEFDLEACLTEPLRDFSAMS
Sequence of UniProt Q06609 (Q06609 whole entry, looked up): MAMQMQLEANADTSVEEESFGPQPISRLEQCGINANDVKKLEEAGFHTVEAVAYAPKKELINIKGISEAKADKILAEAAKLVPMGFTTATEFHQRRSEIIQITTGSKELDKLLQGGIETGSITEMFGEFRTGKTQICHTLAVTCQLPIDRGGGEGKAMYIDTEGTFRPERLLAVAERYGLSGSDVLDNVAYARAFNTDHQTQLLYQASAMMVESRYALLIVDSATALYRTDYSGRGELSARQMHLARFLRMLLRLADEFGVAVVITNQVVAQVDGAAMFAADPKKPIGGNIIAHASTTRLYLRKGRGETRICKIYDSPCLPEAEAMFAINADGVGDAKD
Sequence of UniProt P41440 (P41440 whole entry, looked up): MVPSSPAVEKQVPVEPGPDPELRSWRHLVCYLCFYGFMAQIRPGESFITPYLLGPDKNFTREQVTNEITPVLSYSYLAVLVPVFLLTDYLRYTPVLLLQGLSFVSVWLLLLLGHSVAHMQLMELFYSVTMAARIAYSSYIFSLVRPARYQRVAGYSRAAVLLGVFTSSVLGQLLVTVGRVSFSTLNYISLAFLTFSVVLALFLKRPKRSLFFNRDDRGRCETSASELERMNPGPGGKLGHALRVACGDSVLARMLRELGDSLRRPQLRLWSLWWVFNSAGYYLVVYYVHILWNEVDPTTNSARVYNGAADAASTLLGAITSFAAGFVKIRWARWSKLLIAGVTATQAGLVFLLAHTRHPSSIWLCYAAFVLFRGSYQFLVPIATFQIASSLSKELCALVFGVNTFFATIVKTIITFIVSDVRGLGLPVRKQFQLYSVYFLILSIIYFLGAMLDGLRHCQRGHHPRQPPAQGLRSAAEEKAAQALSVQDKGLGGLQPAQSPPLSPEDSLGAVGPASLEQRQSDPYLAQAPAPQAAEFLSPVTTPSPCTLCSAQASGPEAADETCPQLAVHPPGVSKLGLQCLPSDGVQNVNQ
Sequence of UniProt O75446 (O75446 whole entry, looked up): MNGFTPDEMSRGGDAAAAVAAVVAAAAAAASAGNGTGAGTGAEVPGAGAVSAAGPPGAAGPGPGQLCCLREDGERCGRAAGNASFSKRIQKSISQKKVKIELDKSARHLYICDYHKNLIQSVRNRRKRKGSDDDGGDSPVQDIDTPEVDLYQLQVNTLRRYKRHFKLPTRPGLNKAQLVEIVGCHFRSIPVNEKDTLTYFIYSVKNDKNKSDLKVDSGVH

Row | Target | log2 fold change [1] | log2 fold change [2] | log2 fold change [3] | log2 fold change [4] | log2 fold change (entinostat) | log2 fold change (vorinostat) | log2 fold change (citarinostat) | log2 fold change (silmitasertib) | log2 fold change [5] | log2 fold change [6]
1 | SLC19A1 (UniProt P41440) | 0.1 | 0.157 | 0.036 | 0.007 | -0.017 | 0.057 | 0.02 | -0.013 | 0.207 | -0.033
2 | RELA (UniProt Q04206) | -0.009 | -0.06 | -0.121 | -0.016 | 0.019 | 0.036 | 0.079 | -0.029 | -0.017 | -0.002
3 | RPS20 isoform 2 (UniProt P60866) | -0.012 | 0.056 | 0.151 | 0.037 | -0.029 | 0.012 | -0.091 | -0.006 | 0.072 | -0.1
4 | RPL31 (UniProt P62899) | 0.042 | 0.099 | 0.26 | 0.075 | -0.079 | -0.012 | -0.09 | 0.048 | 0.104 | -0.12
5 | SLBP (UniProt Q14493) | 0.043 | 0.051 | -0.028 | -0.005 | 0.018 | 0.085 | 0.035 | 0.007 | 0.064 | 0.035
6 | SCD (UniProt O00767) | -0.064 | -0.151 | -0.071 | -0.054 | -0.043 | -0.382 (active) | -0.403 (active) | 0.083 | 0.051 | -0.005
7 | RPS5 (UniProt P46782) | 0.035 | 0.105 | 0.153 | 0.133 | -0.043 | 0 | -0.052 | -0.07 | 0.094 | -0.12
8 | RRP9 (UniProt O43818) | 0 | 0.053 | 0.14 | 0.08 | -0.002 | -0.035 | 0.003 | 0.069 | 0.112 | -0.073
9 | RRP12 (UniProt Q5JTH9) | 0.062 | 0.188 | 0.089 | 0.051 | 0.081 | 0.072 | -0.064 | 0.121 | 0.119 | 0.216
10 | RCN3 (UniProt Q96D15) | -0.042 | -0.027 | 0.105 | -0.013 | -0.027 | -0.122 | -0.063 | -0.002 | -0.039 | 0.12
11 | RIOK2 (UniProt Q9BVS4) | -0.008 | 0.351 (active) | 0.04 | 0.027 | -0.041 | -0.044 | -0.067 | 0.018 | 0.086 | -0.071
12 | RPS3A (UniProt P61247) | 0.01 | 0.084 | 0.164 | 0.035 | -0.04 | 0.041 | -0.071 | 0.017 | 0.088 | -0.131
13 | SELENOH (UniProt Q8IZQ5) | 0.227 | 0.194 | 0.011 | 0.049 | 0.066 | -0.007 | 0.067 | 0.011 | 0.038 | 0.053
14 | SDCBP (UniProt O00560) | -0.027 | -0.017 | -0.207 | -0.189 | 0.007 | 0.063 | -0.014 | 0.073 | 0.028 | -0.08
15 | RPS27A (UniProt P62979) | 0.024 | 0.16 | 0.286 | 0.177 | -0.047 | -0.007 | -0.211 | 0.05 | 0.064 | -0.06
16 | RABGGTA (UniProt Q92696) | 0.034 | -0.008 | -0.257 (active) | 0.051 | -0.05 | 0.005 | 0.038 | 0.008 | 0.003 | 0.027
17 | RARS (UniProt P54136) | 0.098 | -0.076 | 0.032 | -0.01 | 0.041 | 0.115 | 0.028 | 0.107 | 0.325 | -0.135
18 | RUNX1 isoform 8 (UniProt Q01196) | -0.027 | 0.03 | -0.092 | 0.187 | -0.16 | 0.321 | -0.249 | 0.119 | 0.082 | 0.051
19 | SENP6 (UniProt Q9GZR1) | 0.011 | -0.009 | -0.073 | -0.023 | -0.019 | -0.021 | 0.04 | -0.118 | 0.027 | -0.049
20 | RECQL (UniProt P46063) | 0.034 | -0.076 | -0.047 | -0.033 | 0.001 | 0.045 | 0.092 | -0.028 | -0.019 | -0.03
21 | RETSAT (UniProt Q6NUM9) | -0.058 | -0.05 | -0.028 | -0.019 | 0.129 | -0.048 | 0.028 | -0.014 | 0.026 | -0.047
22 | RPP25L (UniProt Q8N5L8) | 0.003 | -0.052 | -0.012 | -0.032 | -0.001 | -0.014 | -0.08 | 0.073 | 0.183 | -0.075
23 | RAD51 (UniProt Q06609) | 0.051 | -0.019 | -0.057 | 0.031 | 0.001 | 0.047 | 0.018 | -0.003 | -0.014 | -0.012
24 | RAB5C isoform 2 (UniProt P51148) | 0.092 | 0.041 | 0.017 | 0.051 | 0.007 | -0.001 | -0.004 | -0.009 | 0.049 | -0.028
25 | SAP30 (UniProt O75446) | 0.043 | 0.032 | 0.044 | 0.287 | 0.165 | 0.307 |  | 0.106 | 0.047 | 
26 | RAB3IL1 (UniProt Q8TBN0) | 0.041 | -0.011 | -0.025 | -0.046 | -0.019 | -0.032 | 0.035 | 0.053 | -0.038 | 0.008
27 | RHOXF2 (UniProt Q9BQY4) | 0.004 | 0.015 | 0.039 | 0.013 | -0.002 | -0.091 | 0.006 | 0.045 | -0.023 | -0.036
28 | RUFY3 isoform 3 (UniProt Q7L099) | -0.032 | -0.022 | -0.05 | -0.014 | 0.143 | 0.071 | 0.089 | 0.1 |  | 0.013
